The text below walks through data of PubChem BioAssay (NCI).

About 83,000 compounds went through this panel and 20% of them were active in at least one assay; those are over-represented in the sample as a whole.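 In brief: 96-well plates, 48 h treatment, single concentration, percent growth endpoint.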 Values without a mark were called inactive. Activity calls are given as the source filed them. Rule for the calls: active = growth percent below 10; inactive = the rest.

Common to all, as to experiment: NCI-60 one-dose screen, 48 h (100 = growth as untreated, 0 = no growth, -100 = all killed)
What all share (details): 10 µM unless noted

Test [1] relates to NCI-H23 lung.
For test [2], the system named is NCI-H226 lung.
The test system of test [3] is NCI-H322M lung.
Test [4] has as its system HOP-62 NSCLC.
Test [5] has as its system NCI-H460 lung.
Test [6] has as its system HOP-92 NSCLC.
Test [7] has as its system NCI-H522 lung.
Test [8] has as its system A549/ATCC NSCLC.
Test [9] deals with 786-0 renal.
The subject of test [10] is COLO 205 colon.
Test [11] concerns DU-145 prostate.
In test [12] the test system is K-562 leukemia.
In test [13] the test system is MALME-3M melanoma.
Test [14] relates to MDA-MB-231 breast.
In test [15] the test system is RXF 393 renal.
In test [16] the test system is SF-268 CNS.
Test [17] deals with SF-295 CNS.
Test [18] concerns SF-539 CNS.
Test [19] has as its system UACC-257 melanoma.
Test [20] has as its system M14 melanoma.

For the compound `O=CN1N=C(c2ccc3c(c2)OCO3)CC1c1cccc(Nc2ccnc3cc(C(F)(F)F)ccc23)c1` (stereo not given), the growth in test [1] is 68.9%; in test [2], 69.2%; in [3], 107%; in [4] it was 81.2%; in test [5], 86.4%; in [6], 73%. The growth is 68.3% in [7]; 83.9% in test [8]; 90.7% in [9]; 67.5% in [10]; 86.4% in test [11]; 37% in test [12]. Also, the growth in [13] is 101%; in [14] it was 78.2%; in [15] it was 86.4%; in test [16], 65.4%; in [17], 83.1%; in test [18] it was 90.5%. Also, the growth in test [19] is 86.8%; in [20] it was 78.6%.

On to `C=C(C)[C@@H]1CC[C@]2(C(=O)O)CC[C@]3(C)[C@H](CC[C@@H]4[C@@]5(C)C[C@@H](CC#Cc6ccc(Cl)cc6)C(=O)C(C)(C)[C@@H]5CC[C@]43C)[C@@H]12`, for which the growth in test [1] was 28.5%; in test [2], 40.2%; in test [3] it was 55.6%; in [4], 54.7%; in test [5] it was 34.8%; in test [6], 67.9%. Besides, the growth was 12.6% in [7]; 31.3% in [8]; 60.5% in [9]; 53.8% in test [10]; 39.4% in test [11]; 28.8% in test [12]. The growth in test [13] was 21.2%; in test [14], 6.05% (active); in [15], 62.4%; in test [16], 74.1%; in [17], 41.3%; in [18] it was 57%. In addition, the figures for the growth in test [19] and in test [20] were 75.6% and 1.24% (active), respectively.

With `CC(=O)OC[C@]12CC[C@@H](c3cn(Cc4ccc(Cn5cc([C@@H]6CC[C@]7(COC(C)=O)CC[C@]8(C)[C@H](CC[C@@H]9[C@@]%10(C)CC[C@H](OC(C)=O)C(C)(C)[C@@H]%10CC[C@]98C)[C@@H]67)nn5)cc4)nn3)[C@@H]1[C@H]1CC[C@@H]3[C@@]4(C)CC[C@H](OC(C)=O)C(C)(C)[C@@H]4CC[C@@]3(C)[C@]1(C)CC2`, the growth in test [1] was 98.3%; in [2], 95.5%; in test [3], 97.6%; in [4], 94.9%; in test [5], 104%; in test [6], 103%. Also, the growth in test [7] was 88.5%; in test [8] it was 93.5%; in [9] it was 95.5%; in [10] it was 105%; in test [11], 103%; in test [12], 94.7%. The growth is 98.8% in [13]; 96.9% in test [14]; 105% in test [15]; 88.8% in test [16]; 98.8% in test [17]; 98.7% in test [18]. In addition, the growth in [19] is 93.3%; in [20] it was 103%.

For `COc1ccc2nc(-c3ccc(OC)c(OC)c3)cc(-c3nnc(SCC(=O)Nc4ccc(/C(C)=N\O)cc4)n3-c3ccccc3)c2c1`, the growth in [1] was 91.5%; in [2] it was 74.6%; in test [3], 84.5%; in test [4] it was 87.9%; in [5] it was 89.6%; in test [6], 61.6%. Also, the growth is 42% in test [7]; 70.7% in test [8]; 88.5% in [9]; 112% in test [10]; 83.1% in [11]; 63.5% in [12]. The growth in test [13] was 110%; in test [14] it was 40.2%; in [15], 79.1%; in test [16] it was 78.1%; in test [17], 92.9%; in [18], 81.3%. Also, the growth is 88% in test [19] and 92.1% in [20].

In the case of `S=c1ssnc1-c1cc2ccccc2o1`, the growth in test [1] was 84.3%; in test [2] it was 92.9%; in test [3] it was 91.8%; in test [4], 86.7%; in [5] it was 70%; in test [6], 4.61% (active). Also, the growth in test [7] was 79.2%; in test [8], 88.2%; in test [9], 24.1%; in [10], 83.6%; in [11], 97.5%; in test [12] it was 55.7%. Also, the growth in test [13] was 79.8%; in test [14], 91.2%; in test [15], 85.6%; in [16], 78.8%; in test [17], 75.1%; in [18] it was 102%. Besides, the growth was 94.5% in test [19] and 52.4% in test [20].

For the compound `CCOC(=O)c1sc(/N=C2\NC(=O)/C(=C/c3ccc(N4CCN(C)CC4)cc3)S2)nc1C`, the growth in [1] is 99.3%; in test [2], 99.7%; in [3] it was 97.6%; in [4], 105%; in [5] it was 109%; in test [6], 108%. The growth in test [7] was 77.4%; in [8] it was 89.6%; in test [9], 87%; in test [10] it was 109%; in test [11] it was 97.3%; in test [12] it was 95.2%. Further, the growth is 99.7% in [13]; 112% in [14]; 112% in [15]; 97.3% in test [16]; 102% in test [17]; 100% in test [18]. Moreover, the growth in test [19] was 110%; in [20], 108%.

`CC[C@]12C=CCN3CC[C@@]4(c5ccc(OC)cc5N(C)[C@H]4[C@@](O)(C(=O)OC)[C@@H]1OC(=O)CCC(=O)O[C@H]1CC[C@H]4[C@@H]5CC[C@H]6CC(=O)CC[C@]6(C)[C@H]5CC[C@]14C)[C@@H]32`: the growth in test [1] is 38.5%; in test [2], 35.4%; in [3] it was 68.3%; in [4], 32.7%; in test [5], 13.8%; in test [6], -2.92% (active). In addition, the growth in test [7] was 2.12% (active); in test [8], 13.2%; in test [9], 30.8%; in [10], -22.1% (active); in test [11], 43.7%; in test [12], 8.73% (active). Besides, the growth in test [13] is 42.5%; in test [14], 34.6%; in test [15], 25.9%; in test [16], 46.2%; in [17], 7.7% (active); in [18] it was 47.3%. Besides, the growth is 26.9% in [19] and 26% in test [20].

For the compound `C=C1C(=O)O[C@H]2[C@H]1CC/C(COC(=O)CCCCC(=O)OC/C1=C/CC[C@@]3(C)O[C@H]3[C@H]3OC(=O)C(=C)[C@@H]3CC1)=C\CC[C@@]1(C)O[C@@H]21`, the growth in test [1] was 65.2%; in [2] it was 75.3%; in test [3] it was 105%; in test [4] it was 86.8%; in [5], 99.3%; in [6], 61.1%. The growth was -36.9% (active) in [7]; 94.9% in test [8]; 68% in test [9]; -18.9% (active) in test [10]; 56.2% in test [11]; 9% (active) in [12]. For the same compound, the growth in test [13] is 25.5%; in test [14], 29.5%; in test [15], -44.1% (active); in test [16], 82.2%; in [17] it was 101%; in test [18], 46.5%. Also, the growth in [19] was 81.9%; in test [20] it was 47.8%.
